Reference: the supplement of paper PMC9262897, “Low-cost anti-mycobacterial drug discovery using engineered E. coli” (Nature Communications, 2022)
Structures can show the parent of a compound that is named as a salt. ± gives the standard deviation of the averaged measurements.

What was measured:
Experiment in all cases: growth (OD600 after 10 h); higher = more growth (less inhibition)
[1] = test system: E. coli TESEC Alr+ wild-type control; details: compound 0.1 mM; raw OD600 reference: median of DMSO wells 0.241, cell-free background 0.041
Method: (§1)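 TESEC Mtb Alr E. coli, or the Alr+ wild-type control, in 384-well plates with Prestwick library compounds at 0.1 mM and 1% DMSO, across arabinose induction levels of 1E3 to 1E7 nM. Growth is read as OD600 after 10 h at 37 °C in triplicate biological replicates.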

E. coli TESEC Mtb Alr [2] = details: compound 0.1 mM
Method: as §1

E. coli TESEC Mtb Asd = details: compound 0.1 mM
Method: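 TESEC E. coli strains in which the native enzyme is deleted and replaced by arabinose-inducible Mtb Asd, DapB, CysH or TrpD, each grown in its selective medium. Strains were screened against the Prestwick library at 0.1 mM and 1% DMSO in 384-well format at low and high arabinose induction. Growth is read as OD600 after 10 h in triplicate.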

[3] = test system: E. coli TESEC Alr+ wild-type control; details: compound 0.1 mM; raw OD600 reference: median of DMSO wells 0.49, cell-free background 0.052
Method: (§2)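 TESEC Mtb Alr E. coli (ΔaraC ΔtolC ΔentC Δalr ΔdadX, arabinose-inducible Mtb Alr) or the Alr+ wild-type control strain, grown in defined M9-fructose medium without D-alanine in 96-well plates with Prestwick library compounds at 0.1 mM and 1% DMSO. Low Alr induction is 0.1 µM arabinose and high induction is 10 mM arabinose.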

E. coli TESEC Mtb Alr [4] = details: compound 0.1 mM; remark: listed apart in the source
Method: as §2

[5] = arabinose 1000 nM, raw OD600 reference: median of DMSO wells 0.294, cell-free background 0.041
[6] = arabinose 10000 nM, raw OD600 reference: median of DMSO wells 0.264, cell-free background 0.041
[7] = arabinose 100000 nM, raw OD600 reference: median of DMSO wells 0.201, cell-free background 0.041
[8] = arabinose 1000000 nM, raw OD600 reference: median of DMSO wells 0.193, cell-free background 0.041
[9] = arabinose 10000000 nM, raw OD600 reference: median of DMSO wells 0.146, cell-free background 0.041
[10] = arabinose induction (level): High, raw OD600 reference: median of DMSO wells 0.331, cell-free background 0.041
[11] = arabinose induction (level): Low, raw OD600 reference: median of DMSO wells 0.417, cell-free background 0.041
[12] = arabinose 100 nM, raw OD600 reference: median of DMSO wells 0.413, cell-free background 0.052
[13] = arabinose 10000000 nM, raw OD600 reference: median of DMSO wells […], cell-free background 0.052

| SMILES | growth [1] | growth (E. coli TESEC Mtb Alr [2]; [5]) | growth (E. coli TESEC Mtb Alr [2]; [6]) | growth (E. coli TESEC Mtb Alr [2]; [7]) | growth (E. coli TESEC Mtb Alr [2]; [8]) | growth (E. coli TESEC Mtb Alr [2]; [9]) | growth (E. coli TESEC Mtb Asd; [10]) | growth (E. coli TESEC Mtb Asd; [11]) | growth [3] | growth (E. coli TESEC Mtb Alr [4]; [12]) | growth (E. coli TESEC Mtb Alr [4]; [13]) |
| --- | --- | --- | --- | --- | --- | --- | --- | --- | --- | --- | --- |
| CCCCC1C(=O)N(c2ccccc2)N(c2ccccc2)C1=O [Phenylbutazone] | 0.17293 ± 0.00015 | 0.224 ± 0.0029 | 0.234 ± 0.023 | 0.124 ± 0.0055 | 0.0869 ± 0.0014 | 0.132 ± 0.0036 | 0.145 ± 0.0034 | 0.261 ± 0.083 | 0.576 ± 0.075 | 0.399 ± 0.0095 | 0.283 ± 0.034 |
| COc1cc(C(=O)NS(=O)(=O)c2ccccc2C)ccc1Cc1cn(C)c2ccc(NC(=O)OC3CCCC3)cc12 [Zafirlukast] | 0.125 ± 0.0034 | 0.0976 ± 0.0046 | 0.0651 ± 0.0044 | 0.164 ± 0.0027 | 0.128 ± 0.0091 | 0.168 ± 0.0084 | 0.193 ± 0.022 | 0.12 ± 0.047 | – | 0.257 ± 0.018 | 0.215 ± 0.024 |
| Cc1ccc(S(=O)(=O)NC(=O)NN2CCCCCC2)cc1 [Tolazamide] | 0.256 ± 0.0047 | 0.293 ± 0.0069 | 0.281 ± 0.005 | 0.249 ± 0.0083 | 0.186 ± 0.012 | 0.17 ± 0.0032 | 0.293 ± 0.026 | 0.414 ± 0.05 | – | 0.398 ± 0.017 | 0.354 ± 0.014 |
| CC(=O)OCC1=C(C(=O)O)N2C(=O)[C@@H](NC(=O)Cc3cccs3)[C@H]2SC1 [Cephalothin sodium salt] | 0.305 ± 0.0066 | 0.334 ± 0.017 | 0.209 ± 0.0072 | 0.283 ± 0.03 | 0.172 ± 0.0079 | 0.174 ± 0.0022 | 0.421 ± 0.021 | 0.421 ± 0.058 | – | 0.332 ± 0.027 | 0.35 ± 0.015 |
| CCOC1O[C@H]([C@@H](COCc2ccccc2)OCc2ccccc2)[C@H](OCc2ccccc2)[C@H]1O (some centres undefined) [Tribenoside] | 0.23 ± 0.005 | 0.29 ± 0.008 | 0.255 ± 0.015 | 0.148 ± 0.0075 | 0.0915 ± 0.0035 | 0.154 ± 0.0022 | 0.214 ± 0.023 | 0.199 ± 0.015 | – | 0.378 ± 0.0058 | 0.0944 ± 0.017 |
| CC[C@H]1OC(=O)[C@H](C)[C@@H](O[C@H]2C[C@@](C)(OC)[C@@H](O)[C@H](C)O2)[C@H](C)[C@@H](O[C@@H]2O[C@H](C)C[C@H](N(C)C)[C@H]2O)[C@](C)(O)C[C@@H](C)CN(C)[C@H](C)[C@@H](O)[C@]1(C)O [Azithromycin] | 0.04107 ± 0.00015 | 0.0419 ± 0.0015 | 0.03977 ± 0.00031 | 0.0416 ± 0.00058 | 0.03993 ± 0.00025 | 0.0413 ± 0.00057 | 0.0597 ± 0.003 | 0.0647 ± 0.0021 | – | 0.05527 ± 0.00032 | 0.05133 ± 0.00015 |
| CCCCN1CCCCC1C(=O)Nc1c(C)cccc1C (centres undefined) [Bupivacaine hydrochloride] | 0.2359 ± 0.0017 | 0.301 ± 0.0072 | 0.247 ± 0.0053 | 0.21 ± 0.0045 | 0.167 ± 0.0039 | 0.157 ± 0.0046 | 0.257 ± 0.046 | 0.418 ± 0.025 | 0.489 ± 0.051 | 0.409 ± 0.01 | 0.339 ± 0.014 |
| CC(C)C[C@H](NC(=O)[C@@H](O)[C@H](N)Cc1ccccc1)C(=O)O [Ubenimex] | 0.24 ± 0.011 | 0.28 ± 0.0072 | 0.2345 ± 0.0011 | 0.215 ± 0.028 | 0.185 ± 0.006 | 0.132 ± 0.0031 | 0.395 ± 0.019 | 0.382 ± 0.025 | 0.528 ± 0.089 | 0.396 ± 0.011 | 0.323 ± 0.018 |
| COc1ccc(C(=O)c2ccccc2)c(O)c1 [Oxybenzone] | 0.114 ± 0.003 | 0.148 ± 0.011 | 0.15 ± 0.004 | 0.151 ± 0.017 | 0.0914 ± 0.0039 | 0.0993 ± 0.0024 | 0.223 ± 0.023 | 0.334 ± 0.01 | – | 0.377 ± 0.022 | 0.146 ± 0.021 |
| O=P(O)(O)C(Cl)(Cl)P(=O)(O)O [Clodronate] | 0.248 ± 0.0073 | 0.308 ± 0.021 | 0.284 ± 0.005 | 0.188 ± 0.016 | 0.193 ± 0.0024 | 0.14 ± 0.0033 | 0.336 ± 0.042 | 0.403 ± 0.025 | – | 0.411 ± 0.0072 | 0.303 ± 0.0027 |
| COc1cc(C(=O)NCc2ccc(OCCN(C)C)cc2)cc(OC)c1OC [Trimethobenzamide hydrochloride] | 0.2204 ± 0.0014 | 0.295 ± 0.0097 | 0.254 ± 0.011 | 0.201 ± 0.017 | 0.158 ± 0.0074 | 0.159 ± 0.0019 | 0.227 ± 0.059 | 0.385 ± 0.015 | – | 0.412 ± 0.005 | 0.354 ± 0.022 |
| CCCN(CCC)CCc1cccc2c1CC(=O)N2 [Ropinirole HCl] | 0.239 ± 0.0025 | 0.301 ± 0.0083 | 0.251 ± 0.0073 | 0.195 ± 0.025 | 0.18 ± 0.009 | 0.146 ± 0.0056 | 0.379 ± 0.066 | 0.441 ± 0.035 | – | 0.408 ± 0.01 | 0.366 ± 0.0066 |
| CCN(CC)C(=S)SSC(=S)N(CC)CC [Disulfiram] | 0.278 ± 0.0078 | 0.197 ± 0.027 | 0.115 ± 0.0063 | 0.161 ± 0.014 | 0.0709 ± 0.0023 | 0.06003 ± 0.00047 | 0.192 ± 0.028 | 0.33 ± 0.034 | – | 0.23 ± 0.093 | 0.146 ± 0.008 |
| CS(=O)(=O)c1ccc([C@@H](O)[C@@H](CF)NC(=O)C(Cl)Cl)cc1 [Florfenicol] | 0.0412 ± 0.0009 | 0.0406 ± 0.00059 | 0.0395 ± 0.0002 | 0.04123 ± 0.0004 | 0.03917 ± 0.00012 | 0.0409 ± 0.00017 | 0.054 ± 0.0047 | 0.0538 ± 0.0014 | – | 0.05607 ± 0.00047 | 0.0524 ± 0.0018 |
| CO/N=C(\C(=O)N[C@@H]1C(=O)N2C(C(=O)O)=C(COC(C)=O)CS[C@H]12)c1csc(N)n1 [Cefotaxime sodium salt] | 0.0395 ± 0.00046 | 0.0388 ± 0.0013 | 0.0398 ± 0.00026 | 0.0388 ± 0.0013 | 0.04017 ± 0.00038 | 0.04007 ± 0.0004 | 0.0625 ± 0.0074 | 0.0606 ± 0.002 | 0.0462 ± 0.0019 | 0.0466 ± 0.0015 | 0.0529 ± 0.0023 |
| N=C(N)NCc1cccc(I)c1 [Iobenguane sulfate] | 0.231 ± 0.005 | 0.289 ± 0.0045 | 0.267 ± 0.0098 | 0.238 ± 0.029 | 0.202 ± 0.012 | 0.149 ± 0.011 | 0.29 ± 0.018 | 0.425 ± 0.056 | – | 0.409 ± 0.016 | 0.384 ± 0.013 |
| O=C1NCC2(CCN(CCc3ccccc3)CC2)O1 [Fenspiride hydrochloride] | 0.248 ± 0.0052 | 0.288 ± 0.013 | 0.27 ± 0.0043 | 0.199 ± 0.0053 | 0.185 ± 0.0044 | 0.148 ± 0.0017 | 0.366 ± 0.098 | 0.45 ± 0.025 | – | 0.415 ± 0.0097 | 0.336 ± 0.0092 |
